This note sets out measurements from publication PMC7862700, “An all-to-all approach to the identification of sequence-specific readers for epigenetic DNA modifications on cytosine”.

Common to all, as to test: DAPPL (digital affinity profiling via proximity ligation, sequencing); 10 mM Tris-HCl pH 7.5, 50 mM NaCl, 1 mM DTT, 4% glycerol, room temperature, 30 min; GST-TFs on glutathione beads, 16-mer random dsDNA library, 0.1% formaldehyde crosslink after washing; high values mean tight binding
One assay concerns the target T1, FEV (Homo sapiens, UniProt Q99581 1-238).
T1 sequence: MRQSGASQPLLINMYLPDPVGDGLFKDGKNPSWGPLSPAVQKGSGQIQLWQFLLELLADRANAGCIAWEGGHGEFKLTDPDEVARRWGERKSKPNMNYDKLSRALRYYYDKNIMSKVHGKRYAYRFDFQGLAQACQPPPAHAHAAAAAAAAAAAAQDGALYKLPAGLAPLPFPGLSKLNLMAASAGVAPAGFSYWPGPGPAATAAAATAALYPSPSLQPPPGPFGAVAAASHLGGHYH
The note with it: protein: recombinant; tags: N-terminal GST; dsDNA, one strand shown. In outline: (§1)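 In yeast, human transcription factors were expressed with a GST fusion, then pulled down on glutathione beads and given DNA barcodes. Pooled with a tag-only sample, they were exposed to 200 nmole of a 16-mer random double-stranded DNA library (Tris/NaCl/DTT/glycerol buffer, room temperature, 30 min), washed, crosslinked with 0.1% formaldehyde, proximity-ligated using BsaI/T4 ligase for 1 h at 37 °C, PCR-amplified and read on an Illumina NextSeq500. Each hexamer's frequency of reads for a factor, divided by the matching frequency for the tag-only sample, gives the binding signal.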

In a further assay the target is ETV5 (Homo sapiens, UniProt P41161 1-510). As to conditions: protein: recombinant; tags: N-terminal GST; dsDNA, one strand shown. In outline: as §1
For a further assay, the target named is HSF1 (Homo sapiens, UniProt Q00613 1-529). The note with it: protein: recombinant; tags: N-terminal GST; chain copies: 3; dsDNA, one strand shown. An outline of the steps: as §1
A further assay deals with T2, SPIC (Homo sapiens, UniProt Q8N5J4 1-248).
T2 sequence: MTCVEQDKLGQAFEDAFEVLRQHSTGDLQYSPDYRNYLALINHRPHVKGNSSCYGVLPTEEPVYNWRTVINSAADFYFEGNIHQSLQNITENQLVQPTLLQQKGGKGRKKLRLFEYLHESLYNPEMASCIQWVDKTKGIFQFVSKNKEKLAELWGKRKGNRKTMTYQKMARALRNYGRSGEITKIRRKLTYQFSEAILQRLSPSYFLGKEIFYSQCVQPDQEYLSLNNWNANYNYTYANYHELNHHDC
The note with it: protein: recombinant; tags: N-terminal GST; dsDNA, one strand shown. An outline of the steps: as §1

A further assay has as its target ELF4 (Homo sapiens, UniProt Q99607 1-663). As to conditions: protein: recombinant; tags: N-terminal GST; dsDNA, one strand shown. An outline of the steps: as §1
For a further assay, the target named is T3, ELK4 (Homo sapiens, UniProt P28324-2 1-405).
T3 sequence: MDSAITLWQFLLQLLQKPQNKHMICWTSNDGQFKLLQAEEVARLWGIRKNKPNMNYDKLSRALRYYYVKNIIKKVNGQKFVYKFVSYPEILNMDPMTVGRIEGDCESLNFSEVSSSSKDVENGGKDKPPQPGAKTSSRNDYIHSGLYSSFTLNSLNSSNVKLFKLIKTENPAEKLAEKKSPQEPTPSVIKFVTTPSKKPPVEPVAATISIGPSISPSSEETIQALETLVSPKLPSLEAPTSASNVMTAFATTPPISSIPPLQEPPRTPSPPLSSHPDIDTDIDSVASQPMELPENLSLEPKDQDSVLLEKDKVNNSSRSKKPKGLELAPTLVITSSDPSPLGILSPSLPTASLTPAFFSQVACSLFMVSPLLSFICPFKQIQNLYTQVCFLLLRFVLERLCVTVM
As to conditions: protein: recombinant; tags: N-terminal GST; dsDNA, one strand shown. In outline: as §1

The target of a further assay is T4, ETV2 (Homo sapiens, UniProt O00321 1-342).
T4 sequence: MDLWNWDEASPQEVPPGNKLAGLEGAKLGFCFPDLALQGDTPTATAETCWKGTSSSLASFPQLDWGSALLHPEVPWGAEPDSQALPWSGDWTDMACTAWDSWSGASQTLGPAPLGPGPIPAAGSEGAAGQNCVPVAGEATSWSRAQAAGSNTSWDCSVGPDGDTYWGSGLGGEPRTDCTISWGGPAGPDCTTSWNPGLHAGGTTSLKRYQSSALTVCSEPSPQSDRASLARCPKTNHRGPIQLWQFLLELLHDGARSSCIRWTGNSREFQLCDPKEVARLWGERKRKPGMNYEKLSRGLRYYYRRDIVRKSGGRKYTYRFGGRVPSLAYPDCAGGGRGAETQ
As to conditions: protein: recombinant; tags: N-terminal GST; dsDNA, one strand shown. An outline of the steps: as §1

The target in the next assay is T5, ELF3 (Homo sapiens, UniProt P78545 1-371).
T5 sequence: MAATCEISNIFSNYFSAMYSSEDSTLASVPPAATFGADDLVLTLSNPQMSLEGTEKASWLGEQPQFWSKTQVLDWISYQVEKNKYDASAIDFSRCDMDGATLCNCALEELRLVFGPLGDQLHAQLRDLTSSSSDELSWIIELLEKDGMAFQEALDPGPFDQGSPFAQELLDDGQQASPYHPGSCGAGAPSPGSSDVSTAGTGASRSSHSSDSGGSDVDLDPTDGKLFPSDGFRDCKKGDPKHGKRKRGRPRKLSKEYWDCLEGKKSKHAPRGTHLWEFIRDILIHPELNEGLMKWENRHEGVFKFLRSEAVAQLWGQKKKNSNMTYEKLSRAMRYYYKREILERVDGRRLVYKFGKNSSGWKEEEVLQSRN
As to conditions: protein: recombinant; tags: N-terminal GST; dsDNA, one strand shown. An outline of the steps:
as §1

In a further assay the target is CRX (Homo sapiens, UniProt O43186 1-299). The note with it: protein: recombinant; tags: N-terminal GST; dsDNA, one strand shown. An outline of the steps: as §1
A further assay concerns the target ETV1 (Homo sapiens, UniProt P50549 1-477). The note with it: protein: recombinant; tags: N-terminal GST; dsDNA, one strand shown. In outline: as §1
Another assay concerns the target T6, ERF (Homo sapiens, UniProt P50548 1-548).
T6 sequence: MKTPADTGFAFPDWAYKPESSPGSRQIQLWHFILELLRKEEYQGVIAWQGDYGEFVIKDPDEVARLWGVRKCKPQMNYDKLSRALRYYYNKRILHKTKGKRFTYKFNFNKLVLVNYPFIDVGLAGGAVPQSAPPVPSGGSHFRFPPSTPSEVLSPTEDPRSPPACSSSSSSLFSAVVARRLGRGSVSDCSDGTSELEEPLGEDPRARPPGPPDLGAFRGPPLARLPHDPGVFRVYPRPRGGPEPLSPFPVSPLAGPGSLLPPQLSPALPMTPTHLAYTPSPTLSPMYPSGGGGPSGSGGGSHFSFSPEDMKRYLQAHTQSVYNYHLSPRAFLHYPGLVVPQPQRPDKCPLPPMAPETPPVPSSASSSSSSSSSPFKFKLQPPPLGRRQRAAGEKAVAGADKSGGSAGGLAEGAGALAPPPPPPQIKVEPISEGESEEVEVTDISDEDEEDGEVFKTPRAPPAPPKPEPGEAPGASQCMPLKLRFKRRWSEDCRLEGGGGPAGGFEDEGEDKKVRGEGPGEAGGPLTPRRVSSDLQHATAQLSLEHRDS
As to conditions: protein: recombinant; tags: N-terminal GST; dsDNA, one strand shown. In outline:
as §1

For another assay, the target named is T7, ETV3L (Homo sapiens, UniProt Q6ZN32 1-361).
T7 sequence: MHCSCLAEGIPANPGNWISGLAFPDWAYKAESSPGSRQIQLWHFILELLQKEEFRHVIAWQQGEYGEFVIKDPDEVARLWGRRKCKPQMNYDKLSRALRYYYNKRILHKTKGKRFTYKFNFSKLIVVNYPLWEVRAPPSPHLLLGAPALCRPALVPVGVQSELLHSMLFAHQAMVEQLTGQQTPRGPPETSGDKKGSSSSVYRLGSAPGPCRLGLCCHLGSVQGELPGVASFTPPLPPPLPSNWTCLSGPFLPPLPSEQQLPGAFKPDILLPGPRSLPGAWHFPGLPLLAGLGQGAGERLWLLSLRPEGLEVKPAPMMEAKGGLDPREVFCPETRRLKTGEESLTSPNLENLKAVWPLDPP
The note with it: protein: recombinant; tags: N-terminal GST; dsDNA, one strand shown. In outline: as §1

The next assay has as its target T8, ETS2 (Homo sapiens, UniProt P15036 1-469).
T8 sequence: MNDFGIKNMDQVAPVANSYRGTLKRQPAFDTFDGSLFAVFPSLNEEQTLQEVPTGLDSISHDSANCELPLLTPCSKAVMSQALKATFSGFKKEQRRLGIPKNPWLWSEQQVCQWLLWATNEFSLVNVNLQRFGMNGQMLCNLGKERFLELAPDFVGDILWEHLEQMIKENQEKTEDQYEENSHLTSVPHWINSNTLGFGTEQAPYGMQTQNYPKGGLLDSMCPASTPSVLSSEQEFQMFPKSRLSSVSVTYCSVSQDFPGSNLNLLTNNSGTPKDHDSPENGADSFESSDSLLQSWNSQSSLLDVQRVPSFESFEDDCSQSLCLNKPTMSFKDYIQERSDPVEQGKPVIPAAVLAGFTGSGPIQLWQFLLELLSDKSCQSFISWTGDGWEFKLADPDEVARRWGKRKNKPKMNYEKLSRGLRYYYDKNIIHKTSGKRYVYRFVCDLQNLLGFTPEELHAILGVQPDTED
As to conditions: protein: recombinant; tags: N-terminal GST; dsDNA, one strand shown. An outline of the steps: as §1

For the next assay, the target named is T9, SPDEF (Homo sapiens, UniProt O95238 1-335).
T9 sequence: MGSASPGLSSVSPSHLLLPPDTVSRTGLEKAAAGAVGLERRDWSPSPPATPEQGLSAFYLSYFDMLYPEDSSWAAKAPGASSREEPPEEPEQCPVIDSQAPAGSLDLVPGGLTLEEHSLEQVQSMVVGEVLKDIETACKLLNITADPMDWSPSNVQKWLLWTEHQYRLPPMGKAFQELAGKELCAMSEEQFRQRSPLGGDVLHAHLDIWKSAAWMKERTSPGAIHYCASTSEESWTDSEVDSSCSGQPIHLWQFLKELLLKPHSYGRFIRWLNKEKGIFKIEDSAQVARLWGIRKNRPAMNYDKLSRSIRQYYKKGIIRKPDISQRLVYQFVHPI
The note with it: protein: recombinant; tags: N-terminal GST; dsDNA, one strand shown. An outline of the steps:
as §1

A further assay has as its target T10, ETV7 (Homo sapiens, UniProt Q9Y603 1-341).
T10 sequence: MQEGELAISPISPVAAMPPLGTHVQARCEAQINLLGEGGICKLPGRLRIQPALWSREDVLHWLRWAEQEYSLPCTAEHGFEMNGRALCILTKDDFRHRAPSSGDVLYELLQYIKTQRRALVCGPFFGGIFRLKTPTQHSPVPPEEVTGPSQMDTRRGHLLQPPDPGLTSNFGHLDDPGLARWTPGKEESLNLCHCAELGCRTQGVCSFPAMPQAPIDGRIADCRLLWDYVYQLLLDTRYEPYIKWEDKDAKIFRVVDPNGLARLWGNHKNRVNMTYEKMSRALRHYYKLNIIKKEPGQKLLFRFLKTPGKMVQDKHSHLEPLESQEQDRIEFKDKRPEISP
As to conditions: protein: recombinant; tags: N-terminal GST; dsDNA, one strand shown. An outline of the steps:
as §1

Another assay addresses T11, ELF5 (Homo sapiens, UniProt Q9UKW6-2 1-255).
T11 sequence: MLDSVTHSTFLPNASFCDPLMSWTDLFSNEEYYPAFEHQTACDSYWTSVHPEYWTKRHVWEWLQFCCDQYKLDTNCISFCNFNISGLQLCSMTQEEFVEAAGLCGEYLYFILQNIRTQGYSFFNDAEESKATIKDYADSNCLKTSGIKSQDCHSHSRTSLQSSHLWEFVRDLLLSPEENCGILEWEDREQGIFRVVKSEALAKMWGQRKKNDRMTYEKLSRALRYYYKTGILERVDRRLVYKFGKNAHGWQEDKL
The note with it: protein: recombinant; tags: N-terminal GST; dsDNA, one strand shown. In outline:
as §1

The target in the next assay is T12, ETV3 (Homo sapiens, UniProt P41162-2 1-143).
T12 sequence: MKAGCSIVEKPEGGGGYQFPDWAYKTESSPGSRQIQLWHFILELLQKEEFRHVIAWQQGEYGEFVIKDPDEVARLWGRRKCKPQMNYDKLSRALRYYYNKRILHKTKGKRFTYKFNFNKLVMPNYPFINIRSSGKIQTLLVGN
The note with it: protein: recombinant; tags: N-terminal GST; dsDNA, one strand shown. In outline: as §1

The target in a further assay is ETV6 (Homo sapiens, UniProt P41212 1-452). As to conditions: protein: recombinant; tags: N-terminal GST; dsDNA, one strand shown. An outline of the steps:
as §1

Chain of ETV5 (P41161 whole entry): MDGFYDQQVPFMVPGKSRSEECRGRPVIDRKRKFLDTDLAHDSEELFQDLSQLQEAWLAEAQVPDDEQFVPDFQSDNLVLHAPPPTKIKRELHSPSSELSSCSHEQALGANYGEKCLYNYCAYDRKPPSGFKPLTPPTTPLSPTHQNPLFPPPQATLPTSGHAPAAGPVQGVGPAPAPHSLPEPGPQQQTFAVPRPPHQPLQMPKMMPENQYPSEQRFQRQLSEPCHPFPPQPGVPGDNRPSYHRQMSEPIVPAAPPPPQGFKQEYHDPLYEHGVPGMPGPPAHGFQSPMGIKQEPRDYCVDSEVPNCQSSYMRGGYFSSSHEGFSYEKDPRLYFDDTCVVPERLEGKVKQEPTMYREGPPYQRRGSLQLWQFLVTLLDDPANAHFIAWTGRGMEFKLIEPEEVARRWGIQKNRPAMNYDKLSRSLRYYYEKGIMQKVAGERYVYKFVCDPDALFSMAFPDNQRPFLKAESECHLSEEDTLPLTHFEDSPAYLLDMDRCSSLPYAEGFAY
Chain of ELF4 (Q99607 whole entry): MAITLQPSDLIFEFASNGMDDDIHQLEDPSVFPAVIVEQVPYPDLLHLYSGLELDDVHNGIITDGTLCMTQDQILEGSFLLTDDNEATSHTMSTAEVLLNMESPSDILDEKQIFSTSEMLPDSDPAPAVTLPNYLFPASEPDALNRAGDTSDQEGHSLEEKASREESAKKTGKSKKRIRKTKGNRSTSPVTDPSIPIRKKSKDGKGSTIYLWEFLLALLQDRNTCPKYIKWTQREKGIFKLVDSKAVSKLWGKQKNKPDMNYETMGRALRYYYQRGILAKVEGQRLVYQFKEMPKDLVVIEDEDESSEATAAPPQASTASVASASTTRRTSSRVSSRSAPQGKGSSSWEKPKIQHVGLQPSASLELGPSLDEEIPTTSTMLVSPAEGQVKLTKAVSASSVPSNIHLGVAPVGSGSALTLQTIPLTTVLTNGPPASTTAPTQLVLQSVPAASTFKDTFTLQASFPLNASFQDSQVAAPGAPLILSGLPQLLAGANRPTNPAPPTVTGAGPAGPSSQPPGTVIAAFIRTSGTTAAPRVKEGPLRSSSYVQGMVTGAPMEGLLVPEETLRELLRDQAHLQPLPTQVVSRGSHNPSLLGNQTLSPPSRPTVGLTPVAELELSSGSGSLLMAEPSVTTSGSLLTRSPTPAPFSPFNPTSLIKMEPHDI
Chain of ETV1 (P50549 whole entry): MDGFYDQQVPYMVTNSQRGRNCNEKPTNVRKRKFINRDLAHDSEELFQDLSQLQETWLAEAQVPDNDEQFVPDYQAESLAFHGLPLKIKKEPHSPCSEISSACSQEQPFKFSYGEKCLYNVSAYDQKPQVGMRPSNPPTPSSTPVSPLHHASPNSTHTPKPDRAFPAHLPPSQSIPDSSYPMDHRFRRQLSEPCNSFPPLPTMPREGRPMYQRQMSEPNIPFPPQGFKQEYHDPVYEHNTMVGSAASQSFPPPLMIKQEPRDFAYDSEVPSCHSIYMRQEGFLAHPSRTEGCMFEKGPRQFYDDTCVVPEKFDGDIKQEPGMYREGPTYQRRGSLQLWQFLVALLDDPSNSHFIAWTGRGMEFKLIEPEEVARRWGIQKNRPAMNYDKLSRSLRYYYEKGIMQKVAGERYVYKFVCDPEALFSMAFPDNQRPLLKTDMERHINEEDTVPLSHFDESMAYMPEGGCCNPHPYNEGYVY
Chain of CRX (O43186 whole entry): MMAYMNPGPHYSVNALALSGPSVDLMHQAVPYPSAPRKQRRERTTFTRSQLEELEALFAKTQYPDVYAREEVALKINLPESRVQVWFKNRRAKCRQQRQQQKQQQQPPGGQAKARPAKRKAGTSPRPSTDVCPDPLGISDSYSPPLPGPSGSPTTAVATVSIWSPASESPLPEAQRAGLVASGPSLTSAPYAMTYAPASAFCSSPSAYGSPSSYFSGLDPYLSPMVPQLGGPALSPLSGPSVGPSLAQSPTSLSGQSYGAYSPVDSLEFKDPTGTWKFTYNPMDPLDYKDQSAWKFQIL
Chain of HSF1 (Q00613 whole entry): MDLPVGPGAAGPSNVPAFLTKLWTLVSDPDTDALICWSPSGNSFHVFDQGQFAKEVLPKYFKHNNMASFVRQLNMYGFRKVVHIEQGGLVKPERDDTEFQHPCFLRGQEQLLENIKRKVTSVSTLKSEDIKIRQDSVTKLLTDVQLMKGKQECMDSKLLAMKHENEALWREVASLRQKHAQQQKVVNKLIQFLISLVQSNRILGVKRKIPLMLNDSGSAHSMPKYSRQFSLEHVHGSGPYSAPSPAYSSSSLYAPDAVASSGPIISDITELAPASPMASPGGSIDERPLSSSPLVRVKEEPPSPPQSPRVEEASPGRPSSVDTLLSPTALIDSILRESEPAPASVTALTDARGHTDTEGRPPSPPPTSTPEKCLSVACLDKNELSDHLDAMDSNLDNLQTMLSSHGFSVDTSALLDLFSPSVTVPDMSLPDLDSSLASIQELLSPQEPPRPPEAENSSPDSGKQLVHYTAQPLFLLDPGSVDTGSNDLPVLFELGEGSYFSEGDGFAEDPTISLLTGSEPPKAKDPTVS
Chain of ETV6 (P41212 whole entry): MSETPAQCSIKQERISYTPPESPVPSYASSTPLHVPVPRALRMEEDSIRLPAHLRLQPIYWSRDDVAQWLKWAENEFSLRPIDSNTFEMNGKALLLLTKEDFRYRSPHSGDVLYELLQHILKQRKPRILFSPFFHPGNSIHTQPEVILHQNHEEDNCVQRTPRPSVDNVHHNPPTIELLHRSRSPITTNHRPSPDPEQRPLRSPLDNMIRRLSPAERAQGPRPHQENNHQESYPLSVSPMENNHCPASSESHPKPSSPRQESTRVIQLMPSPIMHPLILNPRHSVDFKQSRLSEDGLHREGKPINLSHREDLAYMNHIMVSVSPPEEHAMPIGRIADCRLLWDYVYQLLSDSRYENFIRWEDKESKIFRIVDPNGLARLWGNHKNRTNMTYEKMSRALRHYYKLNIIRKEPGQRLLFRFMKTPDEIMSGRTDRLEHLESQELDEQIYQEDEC

GCCCTA: the binding signal was 1.28 fold enrichment (6-mer frequency, TF over GST control) with FEV; 1.16 fold enrichment (6-mer frequency, TF over GST control) with ETV5; 1.13 fold enrichment (6-mer frequency, TF over GST control) with HSF1; 1.18 fold enrichment (6-mer frequency, TF over GST control) with SPIC; 1.24 fold enrichment (6-mer frequency, TF over GST control) in the assay with ELF4; 1.24 fold enrichment (6-mer frequency, TF over GST control) in the assay with ELK4. For the same sequence, the binding signal is 1.06 fold enrichment (6-mer frequency, TF over GST control) in the assay with ETV2; 1.19 fold enrichment (6-mer frequency, TF over GST control) in the assay with ELF3; 1.27 fold enrichment (6-mer frequency, TF over GST control) with CRX; 1.06 fold enrichment (6-mer frequency, TF over GST control) with ETV1; 1.21 fold enrichment (6-mer frequency, TF over GST control) in the assay with ERF; 1.17 fold enrichment (6-mer frequency, TF over GST control) with ETV3L. Besides, the binding signal in the assay with ETS2 is 1.22 fold enrichment (6-mer frequency, TF over GST control); with SPDEF it was 1.21 fold enrichment (6-mer frequency, TF over GST control); with ETV7, 1.12 fold enrichment (6-mer frequency, TF over GST control); in the assay with ELF5 it was 1.11 fold enrichment (6-mer frequency, TF over GST control); with ETV3, 1.18 fold enrichment (6-mer frequency, TF over GST control); with ETV6, 1.17 fold enrichment (6-mer frequency, TF over GST control).
